CYP2C9 inh: inhibitors of human CYP2C9. CYP2C9 Supersomes, luciferin-H conversion, luminescence. hit rate 20% among 96,000. AID 777. P11712. inhibition, % at 5 µM;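 active = blocking of liver enzyme CYP2C9 beyond about 50% at 5 µM, limit read from the data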
CYP2C19 act: activators of human cytochrome P450 2C19; activation factor at 5 µM; P33261; recombinant CYP2C19, luciferin-H EGE luminescence; stronger effect = higher value; 0 = fully inhibited enzyme, 1 = untreated enzyme; 96,000 tested, under 10 active; AID 1025;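 active = activation factor of at least 2 at 5 µM in the primary screen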;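 also: 0 = wells with 2.5 mM tranylcypromine and 1 = vehicle-only wells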
Target sequence (P33261 whole entry, looked up): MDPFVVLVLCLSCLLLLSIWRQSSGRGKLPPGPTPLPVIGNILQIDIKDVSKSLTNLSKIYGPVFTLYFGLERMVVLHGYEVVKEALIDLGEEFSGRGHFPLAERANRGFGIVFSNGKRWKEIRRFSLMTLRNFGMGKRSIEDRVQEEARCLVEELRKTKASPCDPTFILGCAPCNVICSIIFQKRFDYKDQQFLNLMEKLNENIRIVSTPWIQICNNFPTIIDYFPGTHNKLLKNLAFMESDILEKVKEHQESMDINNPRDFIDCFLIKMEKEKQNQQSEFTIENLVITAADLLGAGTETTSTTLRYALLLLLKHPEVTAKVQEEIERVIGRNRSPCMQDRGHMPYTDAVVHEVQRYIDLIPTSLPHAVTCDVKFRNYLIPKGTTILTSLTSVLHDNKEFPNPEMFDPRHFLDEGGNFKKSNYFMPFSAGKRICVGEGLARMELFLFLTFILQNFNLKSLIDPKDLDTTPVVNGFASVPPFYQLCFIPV
CYP2C19 inhib: blocks human cytochrome P450 2C19; P33261; CYP2C19 Supersomes, luciferin-H EGE luminescence, 30 min; inhibition, % at 5 µM; hit rate 21% among 96,000; AID 778;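 active = CYP2C19 inhibition above a set limit at 5 µM in the primary screen, cut at about 50% in these data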;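 also: plate controls were negative control wells for no effect and 2.5 mM tranylcypromine positive control for full effect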
CYP2C9 activ: increases human cytochrome P450 2C9 activity | P11712 | AID 1024 | activation factor at 5 µM | recombinant CYP2C9, luciferin-H conversion, luminescence; stronger effect = higher value; factor 1 = untreated enzyme, 0 = blocked | hit rate 1.4% among 96,000;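 active = activation factor of 2 or more for CYP2C9 at a 5 µM dose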;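 also: 0 = sulfaphenazole-blocked wells and 1 = vehicle-only wells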
An asterisk follows results filed as active. Shown are actives, neighbours in structure and some others; about 31% of the full set was active somewhere.

SMILES | CYP2C9 inh | CYP2C19 act | CYP2C19 inhib | CYP2C9 activ
O=C1c2ccccc2NC(c2ccccc2)N1Cc1ccco1 (stereo not given) | 59.5* | 0.7 | 34.5 | 0.4
CC(C)N(Cc1nc(-c2ccccc2)no1)C(=O)CN(C)S(=O)(=O)c1ccc(Br)cc1 | 58.2* | 0.5 | 51.9* | 0.4
COc1cc(C(=S)N2CCOCC2)cc(OC)c1OS(=O)(=O)c1ccc(NC(C)=O)cc1 | 36.5 | 0.4 | 57.5* | 0.6
CCN(CC)C(=O)c1oc2ccc(S(=O)(=O)N3CCCCCC3)cc2c1C | 27.5 | 0.5 | 50.9* | 0.7
O=c1oc(-c2cccs2)nc2sc3c(c12)CCCC3 | 63.5* | 0.8 | 20.1 | 0.4
CCCC1C(c2ccc(OC)cc2)C(C#N)(C#N)C2(C#N)CC1(N)NC2=O (stereo not given) | 45.0 | 1.1 | -6.5 | 0.6
COCCn1c(SCc2nc(N)nc(Nc3ccccc3C)n2)nc2ccccc2c1=O | 70.8* | 0.5 | 49.8 | 0.3
O=C(NCC1CCCO1)c1ccc2c(c1)C(=O)N(C1CCCCC1)C2=O (stereo not given) | 60.6* | 1 | 1.2 | 0.4
COCCN(CC(=O)NCc1ccccc1)C(=O)CCC(=O)Nc1nccs1 | 5.6 | 1 | 2.2 | 0.9
Cc1cc2ccccc2n1CCNC(=O)Cc1ccccc1 | 81.4* | 0 | 96.2* | 0.2
CCc1ccccc1S(=O)(=O)Cc1ccc(C(=O)N2CCN(c3ccccn3)CC2)o1 | 4.9 | 0.6 | 38.7 | 1
CC(C)(C)OC(=O)N1CCC(C(=O)N2CCC[C@H]2C(=O)O)CC1 | -1.9 | 1 | -2.0 | 1
COc1cc(C)c(C)cc1S(=O)(=O)N1CCN(Cc2ccc3c(c2)OCO3)CC1 | -2.2 | 0.4 | 61.9* | 1
CCn1nnc(-c2ccccc2NC(=O)c2cc(OC)cc(OC)c2)n1 | 19.3 | 0.9 | 11.2 | 0.8
CCN(CC)C(=O)CSc1nc2ccccc2c(=O)n1OC(C)C | 57.8* | 0.9 | 6.0 | 0.4
CC1Cc2nc(SCC(=O)NCc3ccccc3)n(Cc3ccccc3)c(=O)c2S1 (stereo not given) | 47.2 | 1 | 1.5 | 0.5
CC(C)CCNC(=O)CN(Cc1ccc2c(c1)OCO2)C(=O)CCC(=O)Nc1ccccn1 | 34.4 | 0.9 | 12.5 | 0.7
Cc1cnc(NC(=O)CCCc2nc3ccccc3s2)s1 | 31.0 | 0.6 | 42.0 | 0.7
O=S(=O)(Cc1ccccc1)N1CCC(c2nc(-c3cccs3)no2)CC1 | 67.8* | 0.6 | 40.9 | 0.3
O=C(Cc1ccc(Nc2nc3ccc(Br)cc3[nH]2)cc1)NCCc1cccs1 | 93.8* | 0.3 | 67.1* | 0.1
CCCCCn1c(Sc2nc3ccccc3s2)nc2c1c(=O)[nH]c(=O)n2C | 51.0* | 0.6 | 37.2 | 0.5
Cn1nnnc1SCc1csc(Nc2ccccc2)n1 | -277.3 | 0.8 | 16.6 | 3.8*
Cc1cccc2cc(C#N)c(NCCNC(=S)NCCCN3CCOCC3)nc12 | 71.2* | 0.9 | 6.0 | 0.3
O=C(CSc1nc2ccccc2c(=O)n1NC(=O)Cc1ccccc1)NCCc1ccccc1 | 93.9* | 0.9 | 9.7 | 0.1
CCOc1ccccc1NC(=O)C1CCCN(S(=O)(=O)c2cccc3nsnc23)C1 (stereo not given) | 53.2* | 0.5 | 51.7* | 0.5
SMILES | CYP2C9 inh | CYP2C19 act | CYP2C19 inhib | CYP2C9 activ
O=C(c1cccnc1)N1CCc2ccccc21 | -10.8 | 1 | 1.8 | 1.1
CCc1ccc(NS(=O)(=O)c2ccc(OC)c(C)c2)cc1 | 80.0* | 0.2 | 77.7* | 0.2
O=C(Nc1cccnc1)C1CCCN1S(=O)(=O)c1ccc(Cl)c(Cl)c1 (stereo not given) | 69.2* | 0.8 | 15.4 | 0.3
CCOC(=O)N1CCN(c2ncnc3nc[nH]c23)CC1 | 1.0 | 0.9 | 8.8 | 1
Cc1ccc(C(=O)Nc2ccccc2OC(F)F)cc1 | -4.9 | 0.8 | 17.1 | 1
CCOC(=O)C(Cc1ccccc1)C(=O)Nc1ccccc1C (stereo not given) | 20.7 | 0.6 | 42.0 | 0.8
NC(=O)C1(N2CCCCC2)CCN(C(=O)NC2CCCCC2)CC1 | 12.6 | 1 | 1.8 | 0.9
Fc1ccc(C(c2nnnn2C2CCCC2)N(Cc2ccco2)CC2CCCO2)cc1 (stereo not given) | 13.3 | 0.6 | 38.5 | 0.9
Cc1cc(S(=O)(=O)Nc2ccc3ccccc3c2)c(C)s1 | 64.0* | 0.1 | 93.4* | 0.4
CC(=O)Nc1ccc(-c2cc(NC(C)=O)n(-c3ccccc3)n2)cc1 | 19.1 | 0.7 | 29.2 | 0.8
C=CCN1C(c2ccc(OCC)cc2)=CS/C1=C(\C#N)c1nnc2n1CCCCC2 | -16.7 | 1 | 4.3 | 1.2
O=C(COC(=O)c1cccnc1Cl)c1ccc(Cl)cc1Cl | -149.4 | 0.3 | 65.9* | 2.5*
CCc1nnc(NC(=O)C2Cc3ccccc3CN2S(=O)(=O)c2c(C)c(C)cc(C)c2C)s1 (stereo not given) | 61.4* | 0.6 | 37.0 | 0.4
c1cn(-c2ncnc3sc4c(c23)CCCC4)cn1 | 9.4 | 0.7 | 27.8 | 0.9
COn1c(C)c(C(C)=O)c2c3nonc3ccc21 | 50.5* | 0.4 | 61.2* | 0.5
CCSc1nc(N2CCCCC2)c2c(c1C#N)CCCC2 | 92.8* | 0.3 | 68.6* | 0.1
COC(=O)c1cc2sc(Cl)cc2n1CC(=O)NCCC(C)C | -7.4 | 0.8 | 16.2 | 1.1
C=CCn1c(CCNC(=O)c2cccs2)nnc1SCC(=O)Nc1cccc(Cl)c1C | 45.1 | 0.8 | 16.5 | 0.5
Cc1cc(S(=O)(=O)Nc2cc(C)c(O)c(C)c2)c(C)s1 | 3.9 | 0 | 100.0* | 1
O=C(CN1CCCCCC1)Nc1ccc(F)c(F)c1F | 8.0 | 0.3 | 71.6* | 0.9
CC(C)C(c1nnnn1C1CCCCC1)N1CCN(c2ncccn2)CC1 (stereo not given) | 59.5* | 0.7 | 26.7 | 0.4
Cc1c(C(=O)Nc2ccccc2-c2ccccc2)cccc1[N+](=O)[O-] | 22.9 | 0.2 | 80.3* | 0.8
COC(=O)c1cc(=O)nc2sc3ccccc3n12 | 81.4* | 1 | 1.8 | 0.2
CCN(CC)S(=O)(=O)c1cccc(C(=O)N[C@H](C(=O)NCc2ccccc2F)C(C)C)c1 | 84.7* | 0.8 | 20.3 | 0.2
Cc1c(C(=O)NCCSCc2c(Cl)cccc2Cl)cccc1[N+](=O)[O-] | -6.8 | 0.9 | 13.3 | 1.1
SMILES | CYP2C9 inh | CYP2C19 act | CYP2C19 inhib | CYP2C9 activ
CCCCN(C(=O)NC(=O)Nc1cccc(C)c1C)S(C)(=O)=O | 17.5 | 1 | 2.6 | 0.8
N#CCSc1ncnc2c1cnn2CCO | -9.3 | 1.1 | -9.3 | 1.1
COc1ccc(OC)c(NC(=O)CSc2nnc(Cn3nnc4ccccc43)n2C)c1 | -4.5 | 0.9 | 9.3 | 1
Cc1csc(NC(=O)CSc2nnc(-c3ccccn3)n2-c2ccc(C)c(C)c2)n1 | 18.7 | 1 | 0.8 | 0.8
COc1cccc(C2=NOC(C(=O)N3CCN(C(=O)c4ccco4)CC3)C2)c1 (stereo not given) | -2.9 | 1.2 | -17.4 | 1
COc1ccc(OC)c(NC(=O)CSc2nnc(N)s2)c1 | 32.0 | 0.5 | 50.3* | 0.7
O=C(COc1ccc(Cl)cc1Cl)NCCCCc1ccccc1 | 19.2 | 0.5 | 45.7 | 0.8
